Compounds with a hit are over-represented: about 11% of the library has one in this group of screens.
FLuc inh: Firefly luciferase inhibition profiling of diverse chemical library using quantitative high-throughput screening; actives 2.5% (n = 76,000); purified P. pyralis luciferase, luminescence, biochemical; Potency, µM (series often up to 115 µM), most hits filed as inhibitors; AID 1347043, 2019; Luciferin 4-monooxygenase (Photinus pyralis), P08659; note: nearly all actives have a fitted effect of over 65% in size
Target sequence (P08659 whole entry, looked up): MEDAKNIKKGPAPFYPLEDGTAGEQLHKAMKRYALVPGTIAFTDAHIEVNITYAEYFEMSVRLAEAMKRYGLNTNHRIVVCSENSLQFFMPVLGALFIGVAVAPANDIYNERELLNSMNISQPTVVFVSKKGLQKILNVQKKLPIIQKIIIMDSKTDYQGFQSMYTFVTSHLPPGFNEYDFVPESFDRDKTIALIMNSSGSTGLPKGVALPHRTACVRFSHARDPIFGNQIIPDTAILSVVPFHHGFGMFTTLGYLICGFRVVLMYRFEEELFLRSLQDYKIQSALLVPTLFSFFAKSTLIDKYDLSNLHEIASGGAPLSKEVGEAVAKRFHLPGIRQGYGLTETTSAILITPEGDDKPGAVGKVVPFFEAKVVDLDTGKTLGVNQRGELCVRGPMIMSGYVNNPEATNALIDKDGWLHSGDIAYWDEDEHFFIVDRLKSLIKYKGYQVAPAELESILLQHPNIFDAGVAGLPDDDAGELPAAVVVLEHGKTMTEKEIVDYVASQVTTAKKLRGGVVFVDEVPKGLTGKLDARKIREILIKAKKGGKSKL
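Cell-free enzyme assay, 10nM P. pyralis luciferase, luciferin and ATP each at 10uM. Inhibition profiled over a 6-point titration, read as luminescence.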
hNpr1 antagonist: Natriuretic polypeptide receptor (hNpr1) antagonism - Primary qHTS; Atrial natriuretic peptide receptor 1 (Homo sapiens), P16066; HEK293 hNpr1 GloSensor cGMP, ANP-stimulated luminescence; Potency, µM (highest dose often 46.3 µM), actives largely listed as inhibitors; actives 1.6% (n = 76,000); calls by dose curve; note: nearly all actives have a fitted effect of over 60% in size
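Compound pre-incubated 30 min at room temperature on GloSensor-loaded HEK293 cells stably carrying hNpr1 and the pGS-40F cGMP biosensor. Stimulation uses hNppA at 0.1 nM final; luminescence is taken at baseline and 20 min post-agonist.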
HEK cytotox: Cytotoxic Profiling in HEK 293 Cell Line of Diverse Libraries Using Quantitative High-Throughput Screening | HEK 293 viability, ATP luminescence (CellTiter-Glo), 48-72 h | Potency, µM (highest dose often 115 µM), actives largely listed as inhibitors | actives 6.6% (n = 94,000) | AID 1345083, 2018; note: nearly all actives have a fitted effect of over 60% in size
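ATP-coupled CellTiter-Glo luminescence served as viability read-out, recorded 10 min after reagent addition at room temperature. HEK 293 cells, 250 cells/well, had been incubated with pintool-transferred compound for 48 or 72 hr at 37 degree Celsius.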
3T3 cytotox: Cytotoxic Profiling in NIH 3T3 Cell Line of Diverse Libraries Using Quantitative High-Throughput Screening; NIH 3T3 viability, CellTiter-Glo ATP luminescence, 48-72 h; Potency, µM (series often up to 96.7 µM), usual class: inhibitors; actives 4.3% (n = 94,000); note: nearly all actives have a fitted effect of over 55% in size
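Luminescent ATP readout (CellTiter-Glo, 10 min RT) after 48 or 72 hr compound exposure of NIH 3T3 cells seeded at 400 cells/well in 1536-well format; quantitative HTS.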
A number is an active result; i = inactive; ? = inconclusive; nt = not tested or not shown. Unless noted, calls come from the whole dose curve; as a rule, active = well fitted curve in the direction sought with a large enough effect; inconclusive = small, poorly fitted or top-dose-only effect, or another doubt; inactive = no such curve, though single readings can be large; an effect the other way counts as inactive or inconclusive.

SMILES | FLuc inh | hNpr1 antagonist | HEK cytotox | 3T3 cytotox
O=C(c1ccoc1)N1CCC(Oc2cccnc2)C1 (centres undefined) | i | i | i | i
CC(=O)N1CCN(C(=O)C2CCN(c3nccc(Nc4ccc(C)cc4)n3)CC2)CC1 | nt | nt | i | i
Cn1ncc2c(C(=O)NCC3CC3)cc(-c3ccc(C(F)(F)F)cc3)nc21 | nt | nt | 32µM | ?
COc1ccc(CNC(=O)C2CN(C)C(=O)N2)cc1 (centres undefined) | nt | nt | i | i
CCOC(=O)C1(Cc2cccc(OC)c2)CCCN(C(=O)CSc2ccncc2)C1 (centres undefined) | i | i | 28.2µM | i
COC(=O)[C@@H]1Cc2c([nH]c3ccccc23)[C@H]2C[C@H](NCCNC(C)=O)C[C@@H](c3ccccc3)N21 | i | i | 89.1µM | ?
CN1c2cc(C(=O)Nc3ccc4c(c3)CCC4)ccc2C(=O)N2CCCCC21 (centres undefined) | 28.2µM | i | ? | ?
Cc1cc(Cl)ccc1-c1cccc(CN)c1 | nt | nt | 40µM | 32µM
O=C(N[C@H]1CCN2C(=O)c3ccc(Cl)cc3NC(=O)[C@H]12)c1cccs1 | i | i | i | 89µM
Clc1ccc(-c2cnc([C@@H]3COCCN3Cc3cnc4ccccc4c3)[nH]2)s1 | i | ? | 89.1µM | ?
O=[S+]1([O-])NCC2(CCN(CC3CC3)CC2)Nc2ccccc21 | i | i | i | i
COc1cc(F)ccc1-c1cc2c(nc1-c1ccccc1)nc(C(=O)NCCN(C)C)n2C | i | i | 31.6µM | 20µM
COc1cccc(NC(=O)Cc2c[nH]c3ncc(-c4ccccc4C)cc23)c1 | i | ? | 71µM | ?
Cc1noc2c(N3CC(O)C3)cc(-c3ccsc3)nc12 | i | i | i | ?
CC(C)NC(=O)c1cn2cc(-c3ccccc3)sc2n1 | nt | nt | 70.8µM | ?
CN(C)C(=O)c1ccc(-c2cc(NC3CCCC3)nc3[nH]ccc23)o1 | ? | i | 44.7µM | ?
COc1cccc(C(=O)N2CCc3nc(-c4ccccc4)nc(-c4ccc(Cl)cc4)c3C2)c1 | i | i | 40µM | ?
Cc1ccc(N2Cc3c(NCCCc4ccccc4)ncnc3N(C)CC2=O)cc1 | i | i | ? | ?
CNC(=O)CCn1ncc2cc(OCc3ccccc3-c3ccc(OC)cc3Cl)ccc21 | i | i | ? | ?
Cc1ccccc1C(=O)N1CCCC(C(=O)N2CCC(c3nc4ncccc4[nH]3)C2)C1 (centres undefined) | nt | nt | i | i
COc1cccc(OCc2nc3c(n2Cc2ccccc2)C(=O)N(CCOc2ccccc2)CCN3)c1 | i | ? | 32µM | 20µM
COc1ccc(CN2C(=O)[C@@H]3C[C@@H](CN3Cc3ccccc3Cl)Oc3ccccc32)cc1 | i | i | 39.8µM | 44.7µM
CCOCCn1c(=O)[nH]c2cc(C(=O)NCCN3CCCC3=O)ccc21 | i | i | i | i
Cc1ccc(C2Cn3nnc(C(=O)N4CCC(C(=O)Nc5cc(F)cc(F)c5)CC4)c3CO2)cc1 (centres undefined) | 28µM | i | i | i
CC(C)c1nc(-c2ccc(OC3CCN(C(=O)c4ccoc4)C3)cc2)no1 (centres undefined) | nt | nt | 32µM | ?
SMILES | FLuc inh | hNpr1 antagonist | HEK cytotox | 3T3 cytotox
COc1cccc(CNC2(Cc3cc(C(C)(C)O)on3)COC2)c1 | i | i | i | i
F[C@@H]1CN(C2CCOCC2)C[C@@H]1OCc1nc2ccccc2o1 | i | i | i | i
O=C(NC1CCCC1)N1c2ccccc2CC1c1nc(C2CC2)no1 (centres undefined) | 20µM | ? | ? | ?
Cc1ccccc1-c1cnc2[nH]cc(CC(=O)NC3CCOCC3)c2c1 | i | i | ? | ?
CC(C)(C)CC(=O)N[C@H]1CC(C)(C)[C@@H]2C[C@@](C)(O)CC[C@]12CCC(=O)NCCc1c[nH]c2ccccc12 | i | i | i | ?
COCCc1nncn1C1CCN(S(=O)(=O)c2ccc(F)c(F)c2)CC1 | i | i | i | i
COCCNc1c(-c2noc(C)c2C(=O)Nc2ccc(OC)nc2)cnn1C | i | i | ? | ?
Cc1ccc(C(=O)N2CCN(C3CCN(CCc4ccccc4)C3=O)CC2)cc1F (centres undefined) | i | i | ? | i
CN1CC(=O)N(C2CCC2)Cc2c(NCc3ccccc3)ncnc21 | i | i | ? | ?
COc1ccccc1-c1cc(NCc2ccncc2)c2onc(C)c2n1 | i | i | ? | ?
Cc1cc(NC(=O)c2ccc3c(c2)N(C)C2CCCCN2C3=O)ccc1F (centres undefined) | 22.4µM | i | ? | ?
COc1ccccc1Nc1ccnc(N2CCN(C(C)=O)CC2)n1 | nt | nt | i | i
Cc1ccc(-n2nc3n(c2=O)CCN(C(=O)c2ccc(C(F)(F)F)cc2)C3)cc1 | i | i | i | i
O=C(NCc1ccccc1F)c1nc2cccnc2n(Cc2ccccc2)c1=O | nt | nt | 79.4µM | ?
COc1ccc(-c2cnc3[nH]cc(CC(=O)Nc4ccncc4)c3c2)cc1 | i | ? | ? | 32µM
Cc1ccc(CNC(=O)C2CCCCc3nnc(-c4ccccc4)n32)o1 (centres undefined) | nt | nt | i | i
CCN(CC)C(=O)CCc1c(C)nn(-c2ccc(F)cc2)c1Oc1ccccc1F | i | i | ? | ?
O=C1NC2(CCN(C(=O)c3ccccc3)C2)N=C1c1cccnc1 (centres undefined) | i | i | i | i
COc1ccc(-c2noc(Nc3cc(OC)c(OC)c(OC)c3)n2)cc1OC | i | i | 22µM | ?
CC(C)CCN1CCOc2cc(C(=O)Nc3cccnc3)ccc2C1 | i | i | 112µM | i
COc1ncc(-c2nccc3c(=O)cc(N4CCN(C)CC4)oc23)cn1 | i | i | i | 89.1µM
O=c1n(-c2ccc(C(F)(F)F)cc2)nc2n1CCN(CC1CC1)C2 | nt | nt | ? | i
Cn1ncc2c(C(=O)NCC(F)F)cc(-c3cccc(F)c3)nc21 | nt | nt | 56µM | ?
Cc1ccc(C)c(C(=O)N2CCC3(CC2)NC(=O)N(c2ccccc2)N3)c1 | i | i | ? | ?
O=C(c1cccs1)N1CCCn2cc(-c3ccc4c(c3)OCO4)nc21 | 39.8µM | i | ? | i
COc1cc(OC)cc(C(=O)N2CCN(c3cc(-c4cccs4)[nH]n3)CC2)c1 | i | i | ? | ?

Assay outcomes (PubChem)
